Reference: PubChem BioAssay AID1159580 (chemical genetic matrix, 2015)
The whole screen tested about 5,500 compounds, of which about 2,000 (36%) were called active. About 18% were inconclusive and are not listed. Cut-off read from the data, not from the text of the source: active = normalized growth mostly below about 0.91 (no sharp cut-off); inconclusive = no clear call, values can overlap the other calls; inactive = mostly above about 0.92. The list shows a part of the results.

Assay: chemical genetic growth profiling, strain panel (AID 1159580);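 note: tested at 20 µM; growth read once vehicle control cultures reached saturation at 30 °C; 1 = growth at the plate median or of vehicle wells; lower values mean less growth of the strain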
Details: growth OD

Measured: normalized growth

CCCCOC(=O)c1ccccc1C(=O)OCc1ccccc1
inactive: S. cerevisiae deletion strains, locus YAL013W, strain DEP1, stronger effect = lower value 0.988 | S. cerevisiae deletion strains, locus YBR021W, strain FUR4, stronger effect = lower value 0.965 | S. cerevisiae deletion strains, locus YBR229C, strain ROT2, stronger effect = lower value 0.987 | S. cerevisiae deletion strains, locus YCL029C, strain bik1, stronger effect = lower value 0.957 | S. cerevisiae deletion strains, locus YDL035C, strain GPR1, stronger effect = lower value 0.956 | S. cerevisiae deletion strains, locus YDL074C, strain BRE1, stronger effect = lower value 0.971 | S. cerevisiae deletion strains, locus YDL101C, strain DUN1, stronger effect = lower value 0.99 | S. cerevisiae deletion strains, locus YDL134C, strain PPH21, stronger effect = lower value 0.986 | S. cerevisiae deletion strains, locus YDL185W, strain tfp1, stronger effect = lower value 0.961 | S. cerevisiae deletion strains, locus YDL192W, strain arf1, stronger effect = lower value 0.972 | S. cerevisiae deletion strains, locus YDR101C, strain arx1, stronger effect = lower value 0.971 | S. cerevisiae deletion strains, locus YDR150W, strain NUM1, stronger effect = lower value 0.947 | S. cerevisiae deletion strains, locus YDR162C, strain NBP2, stronger effect = lower value 0.975 | S. cerevisiae deletion strains, locus YDR318W, strain mcm21, stronger effect = lower value 0.967 | S. cerevisiae deletion strains, locus YDR388W, stronger effect = lower value 0.95 | S. cerevisiae deletion strains, locus YDR502C, strain sam2, stronger effect = lower value 0.966 | S. cerevisiae deletion strains, locus YEL061C, strain CIN8, stronger effect = lower value 0.989 | S. cerevisiae deletion strains, locus YER110C, stronger effect = lower value 0.968 | S. cerevisiae deletion strains, locus YER155C, strain BEM2, stronger effect = lower value 0.968 | S. cerevisiae deletion strains, locus YER167W, strain BCK2, stronger effect = lower value 0.983 | S. cerevisiae deletion strains, locus YGL078C, strain dbp3, stronger effect = lower value 0.968 | S. cerevisiae deletion strains, locus YGL086W, strain mad1, stronger effect = lower value 0.975 | S. cerevisiae deletion strains, locus YGL248W, strain PDE1, stronger effect = lower value 0.993 | S. cerevisiae deletion strains, locus YGR078C, strain PAC10, stronger effect = lower value 0.97 | S. cerevisiae deletion strains, locus YGR135W, strain pre9, stronger effect = lower value 0.972 | S. cerevisiae deletion strains, locus YGR229C, strain SMI1, stronger effect = lower value 0.895 | S. cerevisiae deletion strains, locus YGR252W, strain gcn5, stronger effect = lower value 0.994 | S. cerevisiae deletion strains, locus YHR030C, strain SLT2, stronger effect = lower value 0.981 | S. cerevisiae deletion strains, locus YHR079C, strain IRE1 (second series), stronger effect = lower value 0.966 | S. cerevisiae deletion strains, locus YHR094C, strain hxt1, stronger effect = lower value 0.965 | S. cerevisiae deletion strains, locus YHR129C, strain ARP1, stronger effect = lower value 0.983 | S. cerevisiae deletion strains, locus YHR200W, strain rpn10, stronger effect = lower value 0.978 | S. cerevisiae deletion strains, locus YIL066C, strain RNR3, stronger effect = lower value 0.929 | S. cerevisiae deletion strains, locus YIL073C, strain SPO22, stronger effect = lower value 0.821 | S. cerevisiae deletion strains, locus YIL125W, strain kgd1, stronger effect = lower value 0.978 | S. cerevisiae deletion strains, locus YIR030C, strain dcg1, stronger effect = lower value 0.965 | S. cerevisiae deletion strains, locus YJL095W, strain BCK1, stronger effect = lower value 0.994 | S. cerevisiae deletion strains, locus YJL134W, strain LCB3, stronger effect = lower value 0.968 | S. cerevisiae deletion strains, locus YJL168C, strain set2, stronger effect = lower value 0.974 | S. cerevisiae deletion strains, locus YJL187C, strain SWE1 (second series), stronger effect = lower value 0.971 | S. cerevisiae deletion strains, locus YJR043C, strain POL32, stronger effect = lower value 0.989 | S. cerevisiae deletion strains, locus YJR075W, strain HOC1, stronger effect = lower value 0.98 | S. cerevisiae deletion strains, locus YKL009W, strain mrt4, stronger effect = lower value 0.94 | S. cerevisiae deletion strains, locus YKL068W, stronger effect = lower value 0.964 | S. cerevisiae deletion strains, locus YKL085W, strain MDH1 (second series), stronger effect = lower value 0.973 | S. cerevisiae deletion strains, locus YKL085W, strain MDH1, stronger effect = lower value 0.973 | S. cerevisiae deletion strains, locus YKL190W, strain CNB1, stronger effect = lower value 0.979 | S. cerevisiae deletion strains, locus YKR001C, strain vps1, stronger effect = lower value 0.959 | S. cerevisiae deletion strains, locus YLR039C, strain RIC1, stronger effect = lower value 0.934 | S. cerevisiae deletion strains, locus YLR058C, strain SHM2, stronger effect = lower value 0.974 | S. cerevisiae deletion strains, locus YLR102C, strain apc9, stronger effect = lower value 0.971 | S. cerevisiae deletion strains, locus YLR262C, strain YPT6, stronger effect = lower value 0.858 | S. cerevisiae deletion strains, locus YLR268W, strain sec22, stronger effect = lower value 0.968 | S. cerevisiae deletion strains, locus YLR330W, strain CHS5, stronger effect = lower value 0.987 | S. cerevisiae deletion strains, locus YLR342W, strain FKS1 (second series), stronger effect = lower value 0.952 | S. cerevisiae deletion strains, locus YLR371W, strain rom2, stronger effect = lower value 0.97 | S. cerevisiae deletion strains, locus YLR418C, strain cdc73, stronger effect = lower value 0.976 | S. cerevisiae deletion strains, locus YML016C, strain PPZ1, stronger effect = lower value 0.996 | S. cerevisiae deletion strains, locus YML032C, strain rad52, stronger effect = lower value 0.964 | S. cerevisiae deletion strains, locus YML124C, strain tub3, stronger effect = lower value 0.956 | S. cerevisiae deletion strains, locus YMR078C, strain ctf18, stronger effect = lower value 0.957 | S. cerevisiae deletion strains, locus YMR223W, strain ubp8, stronger effect = lower value 0.957 | S. cerevisiae deletion strains, locus YMR263W, strain SAP30, stronger effect = lower value 0.973 | S. cerevisiae deletion strains, locus YMR307W, strain GAS1, stronger effect = lower value 0.718 | S. cerevisiae deletion strains, locus YNL067W, strain RPL9B, stronger effect = lower value 0.979 | S. cerevisiae deletion strains, locus YNL128W, strain TEP1, stronger effect = lower value 0.985 | S. cerevisiae deletion strains, locus YNL153C, strain GIM3, stronger effect = lower value 0.981 | S. cerevisiae deletion strains, locus YNL233W, strain BNI4, stronger effect = lower value 0.998 | S. cerevisiae deletion strains, locus YNL250W, strain rad50, stronger effect = lower value 0.968 | S. cerevisiae deletion strains, locus YNL271C, strain bni1, stronger effect = lower value 0.973 | S. cerevisiae deletion strains, locus YNL298W, strain CLA4, stronger effect = lower value 0.949 | S. cerevisiae deletion strains, locus YNL307C, strain MCK1, stronger effect = lower value 0.915 | S. cerevisiae deletion strains, locus YNL322C, strain KRE1, stronger effect = lower value 0.981 | S. cerevisiae deletion strains, locus YNR052C, strain pop2, stronger effect = lower value 0.964 | S. cerevisiae deletion strains, locus YOL006C, strain TOP1, stronger effect = lower value 0.838 | S. cerevisiae deletion strains, locus YOL012C, strain htz1 0.742 | S. cerevisiae deletion strains, locus YOL147C, strain pex11, stronger effect = lower value 0.964 | S. cerevisiae deletion strains, locus YOR061W, strain CKA2, stronger effect = lower value 0.984 | S. cerevisiae deletion strains, locus YOR069W, strain VPS5, stronger effect = lower value 0.982 | S. cerevisiae deletion strains, locus YOR136W, strain idh2, stronger effect = lower value 0.972 | S. cerevisiae deletion strains, locus YOR144C, strain elg1, stronger effect = lower value 0.962 | S. cerevisiae deletion strains, locus YOR184W, strain ser1, stronger effect = lower value 0.931 | S. cerevisiae deletion strains, locus YOR316C, strain cot1, stronger effect = lower value 0.972 | S. cerevisiae deletion strains, locus YPL055C, strain LGE1, stronger effect = lower value 0.957 | S. cerevisiae deletion strains, locus YPL241C, strain CIN2, stronger effect = lower value 0.979 | S. cerevisiae deletion strains, locus YPR119W, strain clb2, stronger effect = lower value 0.955 | S. cerevisiae deletion strains, locus YPR141C, strain kar3, stronger effect = lower value 0.959 | S. cerevisiae deletion strains, locus YPR163C, strain tif3, stronger effect = lower value 0.963 | S. cerevisiae deletion strains, locus YPR167C, strain met16, stronger effect = lower value 0.98 | S. cerevisiae deletion strains, strain wtn01, stronger effect = lower value 0.96 | S. cerevisiae strains, strain wild type, stronger effect = lower value 0.981
